This is an account of results in PubChem BioAssay.

Values joined by “and” are separate entries in the source; they are usually repeats but may differ in a detail not shown here. Equal values may be shown once. Active and inactive are the calls of the source. Unless noted, no rule for the calls is given here.

Test [1] deals with 6-phosphogluconate dehydrogenase, decarboxylating (Homo sapiens) (UniProt P52209). The test can be described thus: 6PGD enzyme inhibitors, primary screen, biochemical, human, recombinant enzyme, NADPH absorbance (AID 1159550;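 active = at least 20% inhibition of 6-phosphogluconate dehydrogenase activity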). The following applies: recombinant 6PGD, NADPH absorbance 341 nm; at 10 µM; stronger effect = higher value.
A short description of test [2]: liver-stage malaria parasite growth inhibition, primary screen, cell-based, HepG2, luciferase luminescence, HepG2 viability (AID 624349; in the data active = parasite load remaining mostly below about 12%, no sharp cut-off; inactive = mostly above about 10%;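 also: 100% = mean of DMSO negative control wells on the same plate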). The following applies: P. berghei liver stage in HepG2, luciferase luminescence, concentration not given here; parasite load remaining: stronger effect = lower value; viability: measured here: HepG2 viability without parasites.
The test system of test [3] is Hepatitis C virus NS3 helicase. The test can be described thus: HCV NS3 helicase inhibitors, primary screen, biochemical, fluorescence polarization, NIH Clinical Collection (AID 743270). The following applies: NS3 helicase binding to Cy5-dT15 DNA, stronger effect = higher value, concentration not given here. (In general: Fluorescence polarisation rises when a labelled molecule tumbles more slowly, as on binding a larger partner.)

Test [4] can be described thus: modulation of C. elegans fzo-1 (AID 1259413).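 Also: fzo-1 mutant C. elegans worms in liquid wells.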 The following applies: C. elegans fzo-1 modulator screen, mean read-out; stronger effect = higher value.
Test [5] is described as follows: differential killing of epithelial or mesenchymal cells, primary screen, imaging, PC-3E GFP, TEM4-18 mCherry, co-culture (AID 1345086;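 active = compounds killing one labelled cell type while sparing the other, by normalised counts and ratio limits, not self-fluorescent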;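 as to all read-outs here: cells exposed to compound for 72 h before imaging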;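 as to red/green cell ratio (normalised): normalised mesenchymal count divided by normalised epithelial count so high means epithelial killing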). The following applies: imaging cell counts, at 1 µM; for red/green cell ratio (normalised): actives lie on both sides, counts scaled to control wells, 1 = unselective.
Test [6] can be described thus: sensitizers of A549 cells to miR-34 induction, primary screen, imaging, A549 dox-inducible miR-34, nuclei and caspase counts (AID 1347080;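 active = compounds whose cell count with miR-34 switched on is under 0.7 times the count with it off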). The conditions noted are these: A549 miR-34 inducible, Hoechst nuclei count, 48 h.
Test [7] can be described thus: survival rescue of mitochondrial mutant cells in low glucose, primary screen, MELAS cybrids, Rieske KO mouse fibroblasts, CellTiter-Glo (AID 1508586;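 active = mean z-score across replicates of 1.96 or higher in either the MELAS or the Rieske mutant cell line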;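 also: z relative to plate mean and SD of compound and empty wells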). On the technique in general: In ATP-based viability assays light output follows the ATP content of the culture.
Test [8] addresses Mitogen-activated protein kinase 7 (Homo sapiens) (UniProt Q13164). The test can be described thus: ERK5 transactivation activators in reporter cells, primary screen, cell-based, HTS (AID 1508626;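 active = luciferase signal above three times the same-plate solvent-only control wells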;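 also: luciferase driven by Gal4-ERK5 fusion binding five Gal4 sites before minimal TATA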). The following applies: HeLa Gal4-ERK5 transactivation, 18 h, at 5 µM, stronger effect = higher value.
Test [9] in a line: viability rescue of complex I mutant cybrids, primary screen, cell-based, galactose medium, ATP luminescence (AID 1645843;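 active = z-score of at least 1.8 in each of two replicates, scored against plate mean and spread of sample wells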;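 also: positive z means more ATP and so rescue of galactose-driven cybrid death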). The following applies: complex I mutant cybrid cells, 72 h, stronger effect = higher value.
Test [10] has as its target NAD(+) hydrolase SARM1 (Homo sapiens) (UniProt Q6SZW1). The test can be described thus: SARM1 TIR NADase inhibitors, cell lysate, NAD-Glo luminescence (AID 1508614;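 active = compound whose remaining NAD level is above about 45 nM, limit read from the data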;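 also: higher remaining NAD means stronger inhibition of SARM1 NADase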). The conditions noted are these: SAM-TIR HEK293T lysate NADase, at 1 µM, stronger effect = higher value.
The mark [11] stands for this setting: measured here: epithelial PC-3E GFP cell survival.
[12] abbreviates: measured here: mesenchymal TEM4-18 mCherry cell survival.
The mark [13] stands for this setting: stronger effect = lower value, cell number ratio, induced over uninduced.
[14] abbreviates: measured here: relative caspase fold change +Dox/-Dox.
Setting [15] is: measured here: total cells with miR-34 induction, stronger effect = lower value.
Where [16] appears, read: measured here: total cells without miR-34 induction.
Setting [17] is: MELAS cybrid survival, CellTiter-Glo 48 h, stronger effect = higher value.
[18] abbreviates: Rieske KO mouse fibroblast survival, CellTiter-Glo 72 h.

Mitogen-activated protein kinase 7 (Homo sapiens), sequence (Q13164 whole entry, looked up, the tested form may be a part): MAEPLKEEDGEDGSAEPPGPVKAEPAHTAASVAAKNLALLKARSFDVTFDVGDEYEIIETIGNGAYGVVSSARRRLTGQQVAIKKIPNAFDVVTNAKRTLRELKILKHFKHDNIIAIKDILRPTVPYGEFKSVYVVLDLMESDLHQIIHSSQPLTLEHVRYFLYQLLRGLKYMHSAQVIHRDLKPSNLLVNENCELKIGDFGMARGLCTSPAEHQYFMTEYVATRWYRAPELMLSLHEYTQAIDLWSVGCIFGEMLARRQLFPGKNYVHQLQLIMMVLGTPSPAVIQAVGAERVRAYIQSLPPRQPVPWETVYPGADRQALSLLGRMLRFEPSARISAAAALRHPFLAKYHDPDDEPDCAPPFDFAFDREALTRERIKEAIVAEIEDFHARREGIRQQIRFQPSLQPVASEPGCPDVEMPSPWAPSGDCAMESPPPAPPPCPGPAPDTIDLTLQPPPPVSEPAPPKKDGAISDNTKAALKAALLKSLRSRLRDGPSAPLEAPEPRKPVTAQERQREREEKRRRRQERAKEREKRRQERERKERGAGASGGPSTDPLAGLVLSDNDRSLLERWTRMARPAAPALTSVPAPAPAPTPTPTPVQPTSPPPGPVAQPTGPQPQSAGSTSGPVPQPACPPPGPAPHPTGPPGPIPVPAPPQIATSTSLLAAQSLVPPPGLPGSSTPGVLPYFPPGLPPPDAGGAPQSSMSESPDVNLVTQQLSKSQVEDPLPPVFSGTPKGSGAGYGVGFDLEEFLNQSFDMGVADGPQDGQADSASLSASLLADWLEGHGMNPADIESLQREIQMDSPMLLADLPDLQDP
6-phosphogluconate dehydrogenase, decarboxylating (Homo sapiens), sequence (P52209 whole entry, looked up): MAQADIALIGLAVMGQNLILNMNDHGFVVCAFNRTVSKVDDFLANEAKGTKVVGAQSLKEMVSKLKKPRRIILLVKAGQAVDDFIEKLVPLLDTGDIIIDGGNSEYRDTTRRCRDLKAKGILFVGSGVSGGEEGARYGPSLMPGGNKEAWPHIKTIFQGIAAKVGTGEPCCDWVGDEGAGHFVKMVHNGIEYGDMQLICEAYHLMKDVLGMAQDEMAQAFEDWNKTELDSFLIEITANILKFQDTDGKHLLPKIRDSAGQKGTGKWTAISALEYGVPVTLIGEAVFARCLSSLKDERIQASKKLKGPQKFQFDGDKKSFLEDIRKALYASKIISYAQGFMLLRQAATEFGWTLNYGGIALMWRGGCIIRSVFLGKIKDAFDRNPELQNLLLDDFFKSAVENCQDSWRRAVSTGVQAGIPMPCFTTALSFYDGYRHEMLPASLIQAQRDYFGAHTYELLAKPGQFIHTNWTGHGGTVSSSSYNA
NAD(+) hydrolase SARM1 (Homo sapiens), sequence (Q6SZW1 whole entry, looked up): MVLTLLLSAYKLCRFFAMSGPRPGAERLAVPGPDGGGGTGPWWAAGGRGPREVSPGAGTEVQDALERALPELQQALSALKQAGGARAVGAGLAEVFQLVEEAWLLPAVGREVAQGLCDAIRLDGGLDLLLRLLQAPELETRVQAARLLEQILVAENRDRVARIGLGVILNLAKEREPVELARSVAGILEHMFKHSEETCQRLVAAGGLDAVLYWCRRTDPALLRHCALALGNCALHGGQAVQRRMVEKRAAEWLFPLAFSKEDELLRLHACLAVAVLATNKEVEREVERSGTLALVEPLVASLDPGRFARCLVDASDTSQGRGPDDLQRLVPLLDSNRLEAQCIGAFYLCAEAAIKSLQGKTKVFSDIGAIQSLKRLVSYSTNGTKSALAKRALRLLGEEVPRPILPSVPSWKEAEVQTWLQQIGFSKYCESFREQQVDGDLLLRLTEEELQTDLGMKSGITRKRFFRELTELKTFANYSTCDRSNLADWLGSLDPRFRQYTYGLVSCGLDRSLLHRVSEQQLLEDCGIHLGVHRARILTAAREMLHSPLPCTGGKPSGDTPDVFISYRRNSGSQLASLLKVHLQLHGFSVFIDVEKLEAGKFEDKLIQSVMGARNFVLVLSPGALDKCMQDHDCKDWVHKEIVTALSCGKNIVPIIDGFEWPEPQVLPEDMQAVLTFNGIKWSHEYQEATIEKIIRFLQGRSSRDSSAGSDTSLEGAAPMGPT

As to `CC1=CC(=O)C2C(C)(C)CCCC2(C)C1(O)CCc1ccoc1` (stereo unspecified), the inhibition in test [1] is -22.2% (inactive).

As for `COc1ccc(-c2cc(=O)c3c(OC)c(OC)c(OC)c(OC)c3o2)cc1OC`, the parasite load remaining in test [2] is 46.2% (inactive). This compound also displayed a viability in [2] of 66.9%. The figures for the inhibition in [3] and in test [1] were -1.19% (inactive) and 2.3% (inactive), respectively. Besides, in [4], the mean signal was 277 (inactive). Further, the red/green cell ratio (normalised) in [5] was 1.15 (inactive). The normalised cell number in test [5] (setting [11]) came out at 0.98; in test [5] (setting [12]), 1.13. Moreover, the fold change was 0.981 (inactive) and 0.97 (inactive) in test [6] (setting [13]); 1.14 and 0.279 in test [6] (setting [14]). In addition, the cell count is 9210 and 7680 in test [6] (setting [15]); 9390 and 7920 in test [6] (setting [16]). Moreover, the z-score in test [7] (setting [17]) was -0.237; in [7] (setting [18]) it was 2.19; in [9] it was 0.845 (inactive). Also, in test [8], the luciferase signal is 48 AU (inactive).

`CC(C(=O)O)c1ccc(-c2ccccc2)c(F)c1` (stereo unspecified): the inhibition was -2.77% (inactive) and -3.18% (inactive) in [3]; 19% (inactive) in [1]. The mean signal in test [4] is 239 (inactive). In [5], the red/green cell ratio (normalised) is 1.1 (inactive). Further, the normalised cell number in test [5] (setting [11]) is 1.07; in test [5] (setting [12]), 1.18. For the same compound, the z-score in [7] (setting [17]) was -0.289 (inactive) and 0.565 (inactive) and 0.434 (inactive); in test [7] (setting [18]), 1.18 and -0.0179 and 1.37. For the same compound, in test [10], the remaining NAD was 10 nM (inactive). The luciferase signal in test [8] was 40 AU (inactive).

As to `COc1ccccc1-c1cc(=O)c2cccc(OC)c2o1`, the inhibition in test [1] is 4.44% (inactive).

For `CC[C@H]1OC(=O)[C@H](C)[C@@H](O[C@H]2C[C@@](C)(OC)[C@@H](O)[C@H](C)O2)[C@H](C)[C@@H](O[C@@H]2O[C@H](C)C[C@H](N(C)C)[C@H]2O)[C@](C)(OC)C[C@@H](C)C(=O)[C@H](C)[C@@H](O)[C@]1(C)O`, the values for the inhibition in test [3] and in [1] were -0.4% (inactive) and 2.59% (inactive), respectively. Moreover, in test [4], the mean signal is 229 (inactive). In [5], the red/green cell ratio (normalised) is 0.75 (inactive). In addition, the normalised cell number turned out to be 1.39 in test [5] (setting [11]) and 1.04 in test [5] (setting [12]). For the same compound, the fold change is 0.89 (inactive) and 0.856 (inactive) in [6] (setting [13]); 4.5 and 0.962 in test [6] (setting [14]). The cell count in test [6] (setting [15]) is 11300 and 8870; in test [6] (setting [16]) it was 12700 and 10400. The z-score was -0.605 (inactive) and -0.357 (inactive) in test [7] (setting [17]); -0.647 and -0.657 in [7] (setting [18]); -0.33 (inactive) in test [9]. Also, the remaining NAD in test [10] is 10 nM (inactive). In [8], the luciferase signal is 44 AU (inactive).

On to `CCCCC(=O)N(Cc1ccc(-c2ccccc2-c2nn[nH]n2)cc1)[C@H](C(=O)O)C(C)C`, for which the parasite load remaining in test [2] was 147% (inactive) and 47.5% (inactive) and 92.3% (inactive). The viability in test [2] was 89.7% and 98.7% and 73.8%. The inhibition in [3] was 4.36% (inactive); in test [1], -2.51% (inactive). Also, in test [4], the mean signal was 250 (inactive). Besides, the red/green cell ratio (normalised) in test [5] was 1.14 (inactive). Also, the results for the normalised cell number in test [5] (setting [11]) and in test [5] (setting [12]) were 1.14 and 1.3, respectively. For the same compound, the fold change in [6] (setting [13]) was 0.954 (inactive) and 0.853 (inactive); in test [6] (setting [14]), 0.477 and 2.43. In addition, the cell count in test [6] (setting [15]) was 8040 and 10600; in test [6] (setting [16]) it was 8430 and 12500. Also, the z-score in test [7] (setting [17]) is 0.123 (inactive) and -0.397 (inactive); in [7] (setting [18]), 0.0466 and -1.21. Moreover, in test [10], the remaining NAD was 10 nM (inactive). For the same compound, the luciferase signal in test [8] is 56 AU (inactive).

For `O=C(O)C(O)C(O)C(=O)O` (stereo unspecified), the inhibition in test [1] is 6.59% (inactive).

`CC(=O)O[C@@H]1CC2C(C)(C)C=CC(=O)[C@]2(C)C2CC[C@@]3(C)[C@H](c4ccoc4)OC(=O)C4OC43[C@@]21C` (stereo partly specified): in [1], the inhibition is -6.87% (inactive).

One may read the inhibition as the relative decrease from the control value, in per cent. One may read the viability as a read-out of living cells in per cent, often relative to untreated cells.
